{
  "source": "PubChem BioAssay (NCATS)",
  "note": "“And” between values parts separate entries of the source, which are not always exact repeats. Equal values may be shown once. Results filed as inconclusive are left out. More than one record can exist for a structure, and the calls need not agree. The source made the active and inactive calls. Calls follow the shape of the dose curve; as a rule, active = well fitted inhibition curve with a large enough effect; inconclusive = small, poorly fitted or top-dose-only effect; inactive = flat fitted curve, though single readings scatter. % is scaled to controls: 0 for no effect and ±100 for the full control effect; potency is read from the fitted curve at half-maximal effect.",
  "data": [
    {"tested_on": "CRL-7250", "assay": "Cytotoxic Profiling of Annotated Libraries Using Quantitative High-Throughput Screening (AID 1296008); also: nearly all actives have a fitted effect of over 60% in size", "details": "Five cell lines viability, CellTiter-Glo ATP luminescence, 48-72 h; max response: stronger effect = lower value", "outline": "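Compounds were pin-transferred onto cells and incubated 48 or 72 hr at 37 degree Celsius, 95% humidity. CellTiter-Glo was added, plates sat 10 min at room temperature, then ATP-coupled luminescence was imaged as the viability read-out.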", "values": [
      {"smiles": "CCOC(=O)C1=C(C)NC(=S)NC1c1cccc(O)c1", "note": "(stereo not drawn)", "max response": "-18.5% (inactive)"},
      {"smiles": "CNC(=O)c1ccc(Nc2cc(Nc3ccccc3S(=O)(=O)C(C)C)c3cc[nH]c3n2)nc1", "Potency": "3.32 µM (active)"},
      {"smiles": "Cc1cnc(NC(=O)Nc2cc(Br)c(C)cc2OC[C@@H]2CNCCO2)cn1", "max response": "-18.7% (inactive)"},
      {"smiles": "C=C1C(=O)O[C@H]2[C@@H]1CCC(C)=CCC[C@@]1(C)O[C@@H]21", "Potency": "11.8 µM (active)"},
      {"smiles": "COc1cc2c(cc1OC)[C@@H]1C(=O)c3ccc4c(c3O[C@@H]1CO2)C=CC(C)(C)O4", "Potency": "0.0148 µM (active)"},
      {"smiles": "c1cc(CN2CCCNCCNCCCNCC2)ccc1CN1CCCNCCNCCCNCC1", "max response": "-0.856% (inactive)"},
      {"smiles": "N#CNC(=NCCCCCCOc1ccc(Cl)cc1)Nc1ccncc1", "max response": "-103% (inactive)"},
      {"smiles": "COc1cc2c(Nc3ccc(Cl)c(Cl)c3F)ncnc2cc1OCC1C[C@@H]2CN(C)C[C@H]2C1", "Potency": "9.35 µM (active)"},
      {"smiles": "N#Cc1ccc(COC[C@H]2O[C@@H](n3c(NCc4ccc(Cl)c(Cl)c4)nc4c(N)ncnc43)[C@@H](O)[C@@H]2O)cc1", "max response": "-5.8% (inactive)"},
      {"smiles": "COc1ccc(Nc2nccc(NCCO)n2)cc1", "max response": "1.05% (inactive)"},
      {"smiles": "CCOC(=O)[C@@H](N)Cc1ccc(-c2cc(O[C@H](c3ccc(Cl)cc3-n3ccc(C)n3)C(F)(F)F)nc(N)n2)cc1", "max response": "-8.01% (inactive)"},
      {"smiles": "C[C@@H]1[C@H](C)CC[C@]2(C(=O)O)CC[C@]3(C)C(=CC[C@@H]4[C@@]5(C)C[C@@H](O)[C@H](O)[C@@](C)(CO)[C@H]5CC[C@]43C)[C@@H]12", "max response": "-10.9% (inactive)"},
      {"smiles": "CC(C)(N)c1ccc(-c2nc3ccccc3nc2-c2ccccc2)cc1", "Potency": "0.0743 µM (active)", "max response": "-8.83% (inactive)"},
      {"smiles": "C=CC1=C(C(=O)O)N2C(=O)[C@@H](NC(=O)C(=NO)c3csc(N)n3)[C@H]2SC1", "outcome": "inactive"},
      {"smiles": "COc1cc(C(C)C)c(Oc2cnc(NC(CO)CO)nc2N)cc1I", "max response": "3.93% (inactive)"},
      {"smiles": "CC(=O)[C@]1(O)Cc2c(O)c3c(c(O)c2[C@@H](O[C@H]2C[C@H](N)[C@@H](O)[C@H](C)O2)C1)C(=O)c1ccccc1C3=O", "Potency": "1.48 µM (active)"},
      {"smiles": "CCOC(=O)N1CCN([N+]([O-])=NOc2ccc([N+](=O)[O-])cc2[N+](=O)[O-])CC1", "max response": "-5.72% (inactive)"},
      {"smiles": "c1cc(N[C@@H]2CCNC2)nc(-c2cnc3ccc(-c4cn[nH]c4)cn23)c1", "Potency": "11.8 µM (active)"},
      {"smiles": "O=C1c2c(O)cccc2[C@@H]([C@@H]2O[C@H](CO)[C@@H](O)[C@H](O)[C@H]2O)c2cc(CO)cc(O)c21", "max response": "-3.91% (inactive)"},
      {"smiles": "COc1cccc2c1C(=O)c1c(O)c3c(c(O)c1C2=O)C[C@@](O)(C(=O)CO)C[C@@H]3O[C@H]1C[C@H](N)[C@@H](O)[C@H](C)O1", "Potency": "1.18 µM (active)"},
      {"smiles": "Nc1ncn([C@@H]2O[C@H](CO)[C@@H](O)[C@@H]2O)c(=O)n1", "Potency": "5.26 µM (active)"},
      {"smiles": "Cc1cnc(Nc2ccc(CN3CCOCC3)cc2)nc1Nc1cccc(S(=O)(=O)NC(C)(C)C)c1", "Potency": "3.32 µM (active) and 4.61 µM (active)"},
      {"smiles": "CC(=O)OC[C@@H]1O[C@@H](n2ccc(=O)[nH]c2=O)[C@H](OC(C)=O)[C@H]1OC(C)=O", "max response": "-3.38% (inactive)"},
      {"smiles": "NC(=O)c1ncn([C@@H]2O[C@H](CO)[C@@H](O)[C@@H]2O)c1O", "max response": "-0.101% (inactive)"},
      {"smiles": "O=C(C=Cc1ccc(CN(CCO)CCc2c[nH]c3ccccc23)cc1)NO", "Potency": "0.833 µM (active)"},
      {"smiles": "COc1ccnc2[nH]cc(C(=O)C(=O)N3CCN(C(=O)c4ccccc4)C[C@@H]3C)c12", "max response": "-9.05% (inactive)"},
      {"smiles": "CS[C@H]1SC[C@@H]2C(=O)N(C)[C@H](C(C)C)C(=O)OC[C@H](NC(=O)c3cnc4ccccc4n3)C(=O)N[C@H](C)C(=O)N(C)[C@@H]1C(=O)N(C)[C@H](C(C)C)C(=O)OC[C@H](NC(=O)c1cnc3ccccc3n1)C(=O)N[C@H](C)C(=O)N2C", "Potency": "0.0074 µM (active)"},
      {"smiles": "C#C[C@]1(O)CC[C@@H]2[C@@H]3CCC4=CC(=O)CC[C@@H]4[C@H]3CC[C@@]21CC", "max response": "-6.84% (inactive)"},
      {"smiles": "O=C(CN1C(=O)C2(CCCC2)NC[C@H]1c1cc(F)cc(F)c1)Nc1ccc2c(c1)C[C@@]1(C2)C(=O)Nc2ncccc21", "outcome": "inactive"},
      {"smiles": "CCCCOc1ccc(C(=O)Nc2ccc(F)cc2F)cc1", "max response": "-1.1% (inactive)", "outcome": "inactive"},
      {"smiles": "Nc1ccc(C(=O)Nc2cccc(-c3nc(N4CCOCC4)c4oc5ncccc5c4n3)c2)cn1", "outcome": "inactive"}
    ]}
  ]
}
